Assay outcomes deposited in PubChem by several laboratories.
Most compounds without a hit are left out; they make up all but 3.3% or so of the library.
Mcl1-Bid inh: Mcl-1/Bid binding inhibitors, primary screen, biochemical, TR-FRET, 1536-well. AID 1021, 2008. 220,000 compounds, 0.97% hits. inhibition, % at 21.7 µM. Induced myeloid leukemia cell differentiation protein Mcl-1 (Homo sapiens), Q07820. TR-FRET Mcl-1/Bid-Dy647 peptide binding;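 active means compounds that cut the binding signal by more than half at the single screening dose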;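 further: His-tagged Mcl-1 with europium anti-His antibody binding Bid BH3 peptide; 0% = Mcl-1 plus peptide wells and 100% = peptide-only wells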
Target sequence (Q07820 whole entry, looked up): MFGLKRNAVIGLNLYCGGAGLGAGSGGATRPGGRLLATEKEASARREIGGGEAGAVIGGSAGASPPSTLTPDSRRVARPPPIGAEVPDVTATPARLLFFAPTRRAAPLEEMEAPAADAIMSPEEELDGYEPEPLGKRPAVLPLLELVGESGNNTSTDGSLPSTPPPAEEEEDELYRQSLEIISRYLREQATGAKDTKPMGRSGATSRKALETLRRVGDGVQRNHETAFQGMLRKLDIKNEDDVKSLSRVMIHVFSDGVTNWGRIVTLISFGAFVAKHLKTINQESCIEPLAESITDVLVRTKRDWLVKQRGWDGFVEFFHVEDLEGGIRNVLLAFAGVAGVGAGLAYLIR
eIF4E-4G inh: eIF4E–eIF4G protein interaction inhibitors, primary screen, biochemical, uHTS, TR-FRET, eIF4GI fragment. Eukaryotic translation initiation factor 4E (Mus musculus) + Eukaryotic translation …. TR-FRET eIF4E-eIF4GI(517-606) binding, 2 h. inhibition, % at 21.7 µM. 220,000 compounds, 0.37% hits;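 further: 0% = full FRET control wells and 100% = background wells lacking eIF4GI fragment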
Bim-Mcl-1: inhibitors of Bim peptide binding to Mcl-1, primary screen, biochemical, bead-based flow cytometry, multiplex; Induced myeloid leukemia cell differentiation protein Mcl-1 (Homo sapiens), Q07820; Bim peptide-Mcl-1 binding; inhibition, % at 10 µM; 190,000 compounds, 0.1% hits; in the data active means inhibition above about 40%;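 further: 0% = no compound tracer wells and 100% = peptide blocker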
Mcl1 Noxa PPI: Mcl-1/Noxa binding inhibitors, primary screen, biochemical, TR-FRET, 1536-well; 220,000 compounds, 1.5% hits; inhibition, % at 21.7 µM; TR-FRET Mcl-1/Noxa peptide binding, 2 h; AID 1022, 2008;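 active means compounds that cut the protein-peptide binding signal by more than 50% relative to plate controls in a single-dose test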;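 further: His-tagged Mcl-1 with rhodamine Noxa BH3 peptide and terbium anti-His antibody; 0% = Mcl-1 plus Noxa peptide wells and 100% = peptide-only wells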
p47phox inh: p47phox/p22phox peptide binding inhibitors, primary screen, biochemical, uHTS, NADPH oxidase regulatory subunit. inhibition, % at 24.7 µM. fluorescence polarization, 2 h. 220,000 compounds, 0.53% hits;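 further: 0% = p47phox with labelled peptide and 100% = labelled peptide alone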
14-3-3 Bad inh: inhibitors of 14-3-3 zeta/Bad binding, primary screen, biochemical, TR-FRET, bovine 14-3-3 zeta; inhibition, % at 21.7 µM; TR-FRET 14-3-3zeta/Dy647-pBad peptide displacement, 1 h; 14-3-3 protein zeta/delta (Bos taurus), P63103; 220,000 compounds, 0.71% hits;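 active means inhibition above about 70%, limit read from the data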;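 further: 0% = full 14-3-3 plus peptide FRET controls and 100% = background without 14-3-3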
The depositor's hits bear a star; . = no result given; [ ] = remark or other dose.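 How the source made its calls, unless noted: active means inhibition above about 30% (limit read from the data); inactive means the rest.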

SMILES	Mcl1-Bid inh	eIF4E-4G inh	Bim-Mcl-1	Mcl1 Noxa PPI	p47phox inh	14-3-3 Bad inh
Cc1[nH]n(-c2ccccc2)c(=O)c1/C=N/NC(=O)c1cccc([N+](=O)[O-])c1	-108	2	-1	-56	-15	4
CC1=NN(c2ccccc2)C(=O)/C1=C/C=C/c1ccc(N(C)C)cc1	-25	0	2	0	44*	-17
COc1cc(NC(=O)c2ccccc2)c(OC)cc1NC(=O)Cc1cccs1	-108	39*	0	61*	-3	1
CCOc1ccc(-c2csc3ncn(-c4ccc(OC)cc4)c(=O)c23)cc1	84*	0	-1	5	-4	0
COc1ccc(N2C(=O)C3CCCN3C2=O)cc1 (centres undefined)	-6	-1	-2	102*	-7	-6
O=C(N/N=C/c1cc2ccccc2[nH]1)c1ccccc1Cl	-65	-7	.	-1	-15	0
CCOc1cccc2sc(Cl)nc12	-22	-8	-4	12	-1	-4
O=C(CC1S/C(=N/N=C/c2c[nH]c3ccccc23)NC1=O)Nc1ccccc1 (centres undefined)	56*	3	-3	61*	6	-8
O=S(=O)(Nc1cc(Sc2cccc3cccnc23)c(O)c2ccccc12)c1ccccc1	-13	1	2	68*	14	9
O=C(Nc1nc2ccc(Cl)cc2s1)C1CCCO1 (centres undefined)	8	-1	0	12	3	16
CC(C)(C)c1ccc(C2CC2C(=O)N/N=C\c2cc3ccccc3nc2Cl)cc1 (centres undefined)	18	-3	0	-7	-28	84*[fluorescence artefact?]
O=C(Nc1ccc2oc(-c3cccnc3)nc2c1)c1ccco1	-17	-4	0	38	-9	-1
COc1ccccc1/C=C\C(=O)NCC(=O)N/N=C(\C)Cc1ccccc1	1	3	.	-20	4	0
CC(CCc1ccccc1)NCc1ccncc1 (centres undefined)	-6	0	0	34	-9	90*
O=C(O)c1nnn(-c2cccc(C(F)(F)F)c2)c1-c1ccccc1	1	0	.	7	0	-4
COC(=O)c1c(C)oc(C)c1S(=O)(=O)NC(C)(C)C	-24	-1	.	-6	-7	-8
COc1cccc(N=c2oc3ccc(OC)cc3cc2-c2nc3ccccc3[nH]2)c1	-182	-12	0	-250	26	79*[fluorescence artefact?]
COc1cc(OC)cc(-c2cc3nc(C)c(CCC(=O)NC(C)CCc4ccco4)c(C)n3n2)c1 (centres undefined)	.	.	2	.	.	.
COc1ccc(S(=O)(=O)N2CCC(C(=O)N3CCCCC3)CC2)cc1OC	-21	4	-2	5	-12	-4
COCCNC(=O)CN1CCN(C(c2ccccc2)c2ccccc2)CC1	45	5	-5	4	-9	88*
COc1ccccc1NC(=O)C(Sc1ccccc1)c1ccccc1 (centres undefined)	-15	-30	-3	18	-11	26
Cc1ccccc1NC(=O)CSc1ccsc1[N+](=O)[O-]	-61	23	-5	71*	5	18
COc1ccc(C(=O)Nc2ccccc2C(=O)NC(Cc2ccc(O)cc2)C(=O)NNC(=O)c2ccccc2)cc1 (centres undefined)	-10	-9	0	15	-4	-6
NC(=S)c1c(Cl)cc(C(F)(F)F)cc1Cl	-14	3	.	2	-2	-4
O=C(O)c1ccc2c(=O)[nH]c(CCl)nc2c1	6	2	-5	30	5	2
SMILES	Mcl1-Bid inh	eIF4E-4G inh	Bim-Mcl-1	Mcl1 Noxa PPI	p47phox inh	14-3-3 Bad inh
Cc1ccc2[nH]c3c(c2c1)CN(C)CC3	-15	-1	-1	-2	-3	75*
CC(C)(C)C1CCC(OC(=O)CN2CCCCC2)CC1 (centres undefined)	-3	-1	.	-2	-9	0
Cc1ccc(CNC(=O)CCS(=O)(=O)c2cccc3nonc23)cc1	93*	0	-1	4	-11	-5
Cc1c(Cl)cccc1NC(=S)N(CCN(C)C)C(C)c1ccco1 (centres undefined)	-104	1	.	-12	-9	-2
Cc1ccc(-c2nc(NC(=O)CSc3cc(C)c4ccccc4n3)ns2)cc1	-23	15	-425	-212	52*	75*
COc1ccc(N2C(C)=CS/C2=C(/C#N)c2nnc(N3CCOCC3)n2-c2ccccc2)cc1	16	1	-2	25	1	84*
